Laboratory results taken from a collection of fitness landscapes (doi:10.1126/science.1257360).
Whole data set: some 140,000 sequences, median “enrichment ratio after two sorts for PhoP signalling” near 0, cut for the highest 2% near 11. The full list was thinned out, with the highest values kept by preference.

B1: PhoQ; a variant is named by its letters at X, in order, P23837 (parent)
chain: MKKLLRLFFPLSLRVRFLLATAAVVLVLSLAYGMVALIGYSVSFDKTTFRLLRGESNLFYTLAKWENNKLHVELPENIDKQSPTMTLIYDENGQLLWAQRDVPWLMKMIQPDWLKSNGFHEIEADVNDTSLLLSGDHSIQQQLQEVREDDDDAEMTHSVAVNVYPATSRMPKLTIVVVDTIPVELKSSYMVWSWFIYVLSANLLLVIPLLWVAAWWSLRPIEALAKEVRELEEHNRELLNPATTRELTSLVRNLNRLLKSERERYDKYRTTLTDLTHSLKTPLXXLQXXLRSLRSEKMSVSDAEPVMLEQISRISQQIGYYLHRASMRGGTLLSRELHPVAPLLDNLTSALNKVYQRKGVNISLDISPEISFVGEQNDFVEVMGNVLDNACKYCLEFVEISARQTDEHLYIVVEDDGPGIPLSKREVIFDRGQRVDTLRPGQGVGLAVAREITEQYEGKIVAGESMLGGARMEVIFGRQHSAPKDE

Variants of: B1
Experiment: enrichment ratio after two sorts for PhoP signalling (ratio (wild type AVST 3.29)); higher = more functional
Conditions: with PhoP (E. coli)
In the case of ALCQ, the enrichment ratio is reported as 13.8.
Work on ALCI yielded an enrichment ratio of 9.33.
For LLCQ, the enrichment ratio was no more than 0.25.
For ALQP, the enrichment ratio was no more than 0.25.
ALCE showed an enrichment ratio of 16.1.
With ALVE the enrichment ratio was no more than 0.25.
For FDQC, the enrichment ratio was no more than 0.25.
With HRRK the enrichment ratio was no more than 0.25.
Variant GSPQ has an enrichment ratio of no more than 0.25.
Variant WQFG has an enrichment ratio of no more than 0.25.
Variant QRFG has an enrichment ratio of no more than 0.25.
QEFG gave an enrichment ratio of 30.8.
QQFA gave an enrichment ratio of no more than 0.25.
QQFG gave an enrichment ratio of 20.2.
QKFG was tested, and the enrichment ratio was no more than 0.25.
Variant YSKV has an enrichment ratio of no more than 0.25.
PITH gave an enrichment ratio of no more than 0.25.
Work on YICL yielded an enrichment ratio of 3.21.
Work on AENT yielded an enrichment ratio of 10.7.
Variant AAAL has an enrichment ratio of 4.97.
AEVT gave an enrichment ratio of 15.3.
Variant AEAL has an enrichment ratio of 18.2.
For AEEV, the enrichment ratio was 2.19.
For ADAL, the enrichment ratio was no more than 0.25.
With AEFT the enrichment ratio was 6.27.
AEAT was tested, and the enrichment ratio was 47.1.
AEYT showed an enrichment ratio of 2.16.
AELT showed an enrichment ratio of 6.58.
Work on AEYV yielded an enrichment ratio of no more than 0.25.
AEAV was tested, and the enrichment ratio was 15.8.
In the case of FMVL, the enrichment ratio is reported as no more than 0.25.
Variant SFSW has an enrichment ratio of no more than 0.25.
Work on TSQR yielded an enrichment ratio of no more than 0.25.
Variant MHEF has an enrichment ratio of no more than 0.25.
Variant INEK has an enrichment ratio of no more than 0.25.
HTRD gave an enrichment ratio of no more than 0.25.
Work on IMKH yielded an enrichment ratio of no more than 0.25.
Work on GQND yielded an enrichment ratio of no more than 0.25.
Variant FWMY has an enrichment ratio of no more than 0.25.
Variant RETL has an enrichment ratio of no more than 0.25.
In the case of VEGG, the enrichment ratio is reported as no more than 0.25.
ECSV gave an enrichment ratio of no more than 0.25.
With IAKM the enrichment ratio was no more than 0.25.
In the case of ANIY, the enrichment ratio is reported as 0.312.
AEAM gave an enrichment ratio of 5.95.
AEIY showed an enrichment ratio of 14.8.
AEAG was tested, and the enrichment ratio was 7.71.
ARST showed an enrichment ratio of no more than 0.25.
With AQQY the enrichment ratio was no more than 0.25.
Variant AEQP has an enrichment ratio of no more than 0.25.
AEAS gave an enrichment ratio of 21.3.
For AEQY, the enrichment ratio was 17.1.
With AEST the enrichment ratio was 18.4.
ADIY gave an enrichment ratio of no more than 0.25.
Variant AQST has an enrichment ratio of 5.3.
MKWE gave an enrichment ratio of no more than 0.25.
For PDNP, the enrichment ratio was no more than 0.25.
PQPV gave an enrichment ratio of no more than 0.25.
INLG gave an enrichment ratio of 2.36.
In the case of DREC, the enrichment ratio is reported as no more than 0.25.
With VNMC the enrichment ratio was 1.44.
Work on AEDY yielded an enrichment ratio of no more than 0.25.
AEIN was tested, and the enrichment ratio was 1.09.
AIWT showed an enrichment ratio of no more than 0.25.
In the case of AEAW, the enrichment ratio is reported as no more than 0.25.
AEAN showed an enrichment ratio of 28.2.
For AEAY, the enrichment ratio was 39.2.
Variant AEKA has an enrichment ratio of no more than 0.25.
Work on AEAI yielded an enrichment ratio of 14.2.
AERY gave an enrichment ratio of no more than 0.25.
AEYI showed an enrichment ratio of 3.12.
For AEWT, the enrichment ratio was 22.1.
Work on AEYM yielded an enrichment ratio of 3.72.
With ITKR the enrichment ratio was no more than 0.25.
Work on SVFT yielded an enrichment ratio of no more than 0.25.
For VISK, the enrichment ratio was no more than 0.25.
Variant LWWA has an enrichment ratio of no more than 0.25.
With NMII the enrichment ratio was no more than 0.25.
TPVN was tested, and the enrichment ratio was no more than 0.25.
Variant FWRY has an enrichment ratio of no more than 0.25.
With SCFG the enrichment ratio was no more than 0.25.
In the case of ITNE, the enrichment ratio is reported as no more than 0.25.
Variant TRFM has an enrichment ratio of no more than 0.25.
GRSR showed an enrichment ratio of no more than 0.25.
For PKLW, the enrichment ratio was no more than 0.25.
Variant ECFL has an enrichment ratio of no more than 0.25.
NQDT gave an enrichment ratio of no more than 0.25.
AEYQ was tested, and the enrichment ratio was no more than 0.25.
For AEAD, the enrichment ratio was no more than 0.25.
AEAA showed an enrichment ratio of 12.1.
AEGY was tested, and the enrichment ratio was 43.4.
With AENY the enrichment ratio was 5.26.
For AEYY, the enrichment ratio was no more than 0.25.
Work on SGEP yielded an enrichment ratio of no more than 0.25.
INCT showed an enrichment ratio of no more than 0.25.
In the case of NFHN, the enrichment ratio is reported as no more than 0.25.
NMVN showed an enrichment ratio of no more than 0.25.
Work on DKLH yielded an enrichment ratio of no more than 0.25.
PNLH showed an enrichment ratio of no more than 0.25.
Work on ANFC yielded an enrichment ratio of no more than 0.25.
Variant ANNK has an enrichment ratio of 0.253.
Variant ANTA has an enrichment ratio of 19.3.
For ANTC, the enrichment ratio was 63.
ANTK was tested, and the enrichment ratio was no more than 0.25.
Work on ANTD yielded an enrichment ratio of no more than 0.25.
With ANTH the enrichment ratio was 6.44.
In the case of ANTR, the enrichment ratio is reported as no more than 0.25.
In the case of ANTS, the enrichment ratio is reported as 21.1.
ANTI was tested, and the enrichment ratio was 11.4.
Work on ANTE yielded an enrichment ratio of no more than 0.25.
With ANTG the enrichment ratio was 1.58.
With MYDG the enrichment ratio was no more than 0.25.
Variant PVQS has an enrichment ratio of no more than 0.25.
In the case of RRVW, the enrichment ratio is reported as no more than 0.25.
Variant HRAN has an enrichment ratio of no more than 0.25.
In the case of KEHR, the enrichment ratio is reported as no more than 0.25.
In the case of SANM, the enrichment ratio is reported as 9.22.
Variant NAVG has an enrichment ratio of no more than 0.25.
Variant EVLL has an enrichment ratio of no more than 0.25.
KQMR was tested, and the enrichment ratio was no more than 0.25.
Work on YTIQ yielded an enrichment ratio of no more than 0.25.
For MMIQ, the enrichment ratio was no more than 0.25.
SEIE showed an enrichment ratio of no more than 0.25.
Work on MEIQ yielded an enrichment ratio of 19.4.
With MDIQ the enrichment ratio was 0.654.
Work on SEFQ yielded an enrichment ratio of 6.8.
With KYIQ the enrichment ratio was no more than 0.25.
SEIQ showed an enrichment ratio of 22.9.
Variant STIQ has an enrichment ratio of 14.
Work on EGNN yielded an enrichment ratio of no more than 0.25.
NRRY gave an enrichment ratio of no more than 0.25.
For THCI, the enrichment ratio was 7.06.
For ANVR, the enrichment ratio was no more than 0.25.
HNSH showed an enrichment ratio of no more than 0.25.
HYAD showed an enrichment ratio of no more than 0.25.
For LNEM, the enrichment ratio was no more than 0.25.
KKNT showed an enrichment ratio of no more than 0.25.
GMCN was tested, and the enrichment ratio was 13.6.
FQCN showed an enrichment ratio of no more than 0.25.
In the case of FNCN, the enrichment ratio is reported as no more than 0.25.
Work on SELN yielded an enrichment ratio of 8.08.
Variant FCCN has an enrichment ratio of no more than 0.25.
GTCN gave an enrichment ratio of 3.53.
For GMLN, the enrichment ratio was 0.729.
KECN showed an enrichment ratio of no more than 0.25.
Work on TECN yielded an enrichment ratio of 60.8.
SECN showed an enrichment ratio of 23.5.
SNCN showed an enrichment ratio of 7.42.
For FECN, the enrichment ratio was 13.
Variant KSEA has an enrichment ratio of no more than 0.25.
VGRD showed an enrichment ratio of no more than 0.25.
RFAS was tested, and the enrichment ratio was no more than 0.25.
In the case of LNVE, the enrichment ratio is reported as no more than 0.25.
For GWCA, the enrichment ratio was no more than 0.25.
Work on ACRC yielded an enrichment ratio of no more than 0.25.
Variant RCNS has an enrichment ratio of no more than 0.25.
FSFI gave an enrichment ratio of 0.694.
IGKY showed an enrichment ratio of no more than 0.25.
Variant SSNS has an enrichment ratio of 0.835.
VECN showed an enrichment ratio of no more than 0.25.
FELN gave an enrichment ratio of 13.7.
With MECN the enrichment ratio was 12.6.
Work on NECN yielded an enrichment ratio of no more than 0.25.
Variant FEWI has an enrichment ratio of no more than 0.25.
FELA showed an enrichment ratio of 2.53.
With QECN the enrichment ratio was 9.04.
TCCN showed an enrichment ratio of 17.6.
With DCCN the enrichment ratio was no more than 0.25.
MPYN gave an enrichment ratio of no more than 0.25.
DKHY showed an enrichment ratio of no more than 0.25.
Variant CHTM has an enrichment ratio of no more than 0.25.
For NPDP, the enrichment ratio was no more than 0.25.
Variant DDIR has an enrichment ratio of no more than 0.25.
QAWS showed an enrichment ratio of 18.4.
QAWL gave an enrichment ratio of 19.9.
Work on QAWM yielded an enrichment ratio of 10.8.
In the case of KAWL, the enrichment ratio is reported as no more than 0.25.
Variant QAWI has an enrichment ratio of no more than 0.25.
Work on NAWL yielded an enrichment ratio of no more than 0.25.
Variant NGDG has an enrichment ratio of no more than 0.25.
In the case of NCII, the enrichment ratio is reported as no more than 0.25.
Work on YKNN yielded an enrichment ratio of no more than 0.25.
GHVH was tested, and the enrichment ratio was no more than 0.25.
HGGE was tested, and the enrichment ratio was no more than 0.25.
Variant LYYP has an enrichment ratio of no more than 0.25.
LFEG gave an enrichment ratio of no more than 0.25.
NESY showed an enrichment ratio of no more than 0.25.
For SESY, the enrichment ratio was 25.4.
QESY was tested, and the enrichment ratio was no more than 0.25.
YTSY was tested, and the enrichment ratio was no more than 0.25.
With GESY the enrichment ratio was 12.8.
With GVSY the enrichment ratio was no more than 0.25.
Work on KQSY yielded an enrichment ratio of no more than 0.25.
For SQSY, the enrichment ratio was 8.96.
With GEEY the enrichment ratio was no more than 0.25.
SRSY was tested, and the enrichment ratio was no more than 0.25.
TESY showed an enrichment ratio of 23.2.
STSY showed an enrichment ratio of 11.6.
